Bioassay records as filed in PubChem.
BRCT PPI red – inhibitors of human BRCA1 BRCT-phosphoprotein interaction (red fluorophore); P38398; BRCT-phosphopeptide binding, red fluorescence polarization; Potency, µM (top dose mostly 76.9 µM), for inactives: at the top dose activity change, negative = inhibition, hits mostly inhibitors; 75,000 tested, 0.03% active; further: on the % scale 0 is the no-effect control and ±100 the full control effect
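Rhodamine-labelled pBACH1 10-mer (100 nM) bound to BRCT domain (100 nM) at pH 7.3; compounds incubated 12 min room temperature, polarization read. Free peptide defines full inhibition; unlabelled decapeptide titrated as control.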
BRCT inh green – inhibitors of human BRCA1 BRCT-phosphoprotein interaction (green fluorophore); Potency, µM (titrated, usually from 76.9 µM), for the others: at the highest dose activity change, negative = inhibition, hits mostly inhibitors; 75,000 tested, 0.05% active; P38398; AID 875; BRCA1 BRCT-phosphopeptide binding, green fluorescence polarization;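 further: potency means the concentration at half of the fitted maximal effect; plate controls were peptide without protein for full effect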
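Compounds were incubated for 12 min at room temperature with a complex of 100 nM fluorescein-tagged pBACH1 decapeptide and 250 nM His-tagged BRCT protein. Buffer was phosphate pH 7.3 with EDTA, DTT and Tween 20. Disruption of binding lowers the polarization signal.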
DNA Pol III inh – DNA polymerase III holoenzyme inhibition. reconstituted DNA polymerase III holoenzyme replication, biochemical. Potency, µM (titrated, usually from 57.1 µM), inactives show at the highest dose activity change, negative = inhibition. 71,000 tested, 0.25% active; further: potency means the concentration at half of the fitted maximal effect; on the % scale 0 is the no-effect control and ±100 the full control effect
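Reconstituted *E. coli* holoenzyme (0.35 nM Pol III, 1 nM beta, 154 nM SSB, 2 nM primase) was preincubated with compound for 15 min at RT. Synthesis on 1.4 nM ssM13Gori ran 35 min, then was stopped with PicoGreen/EDTA and read as dsDNA fluorescence.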
YjeE inh – YjeE (TsaE) inhibition, E. coli; P0AF67; purified YjeE enzyme, qHTS inhibition assay; Potency, µM; 71,000 tested, 0.05% active
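Purified YjeE (10 uM) with BODIPY Texas Red-labeled ADP probe (2 uM); compounds pin-transferred, 15 min at room temperature. Binding inhibition read as decreased fluorescence polarization; ADP titration as control.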
ALOX15 inhib – blocks human 15-lipoxygenase activity. P16050. purified 15hLO-1, xylenol orange hydroperoxide absorbance. Potency, µM (series often up to 57.1 µM), for the others: at the top dose activity change, negative = inhibition, usual class: inhibitors. 74,000 tested, 1.4% active; further: potency means the concentration at half of the fitted maximal effect; on the % scale 0 is the no-effect control and ±100 the full control effect; nearly all actives have a fitted effect of over 55% in size
Target sequence (P16050 whole entry, looked up): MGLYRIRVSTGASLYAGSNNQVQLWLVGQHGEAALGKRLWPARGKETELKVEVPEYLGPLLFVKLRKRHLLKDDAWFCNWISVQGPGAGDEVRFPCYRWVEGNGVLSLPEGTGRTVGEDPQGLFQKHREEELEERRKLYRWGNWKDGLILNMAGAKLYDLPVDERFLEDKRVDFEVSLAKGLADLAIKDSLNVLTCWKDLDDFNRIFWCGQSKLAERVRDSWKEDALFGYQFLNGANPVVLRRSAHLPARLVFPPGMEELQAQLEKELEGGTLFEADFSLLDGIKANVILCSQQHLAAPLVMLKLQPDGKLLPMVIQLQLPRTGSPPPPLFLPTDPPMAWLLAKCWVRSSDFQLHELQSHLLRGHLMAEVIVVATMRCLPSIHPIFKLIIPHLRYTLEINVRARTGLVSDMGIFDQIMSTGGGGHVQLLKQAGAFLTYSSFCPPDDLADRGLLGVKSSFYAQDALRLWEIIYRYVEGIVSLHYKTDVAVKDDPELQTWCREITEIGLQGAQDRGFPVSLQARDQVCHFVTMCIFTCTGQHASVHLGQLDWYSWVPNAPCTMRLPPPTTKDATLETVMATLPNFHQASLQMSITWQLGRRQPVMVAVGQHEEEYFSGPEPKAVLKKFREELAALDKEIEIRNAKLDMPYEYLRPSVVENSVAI
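Inhibition is scored from a chromogenic endpoint. After 15 min enzyme-compound contact, arachidonic acid (50 uM final) reacts 6 min with 40 nM 15hLO-1 at room temperature, then Fe-XO reagent is added for 30 min and absorbance ratio recorded.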
15-hLO-2 inh – 15-hLO-2 (ALOX15B) enzyme inhibition; purified 15hLO-2, xylenol orange hydroperoxide absorbance; 110,000 tested, 0.56% active; O15296; Potency, µM (series often up to 57.1 µM), for the others: at the top dose activity change, negative = inhibition, actives largely listed as inhibitors; further: potency means the concentration at half of the fitted maximal effect; on the % scale 0 is the no-effect control and ±100 the full control effect; nearly all actives have a fitted effect of over 60% in size
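Read-out: hydroperoxide product oxidises ferrous iron, measured as xylenol orange complex via the 573-to-405 nm absorbance ratio after 30 min. Reaction: 50 nM enzyme, 15 min compound preincubation, 45 uM arachidonic acid, 90 min RT, Hepes pH 7.5 with Triton X-100.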
Active calls of the source: *; i = inactive; ? = inconclusive; · = not tested or not shown; [ ] = remark or other dose. Many of the other results were omitted from the sample, so hits are more common in it than they were. The call rests on the fitted dose curve; in most records, active means well fitted curve in the direction sought with a large enough effect; inconclusive means small, poorly fitted or top-dose-only effect, or another doubt; inactive means no such curve, though single readings can be large; an effect the other way counts as inactive or inconclusive.

SMILES | BRCT PPI red | BRCT inh green | DNA Pol III inh | YjeE inh | ALOX15 inhib | 15-hLO-2 inh
CCCCCCCC1=CC2=CC(=O)C(C)(O)C(=O)C2=CN1CCCC (stereo not drawn) | 2%[15.4 µM] | 1%[15.4 µM] | · | · | -9%[11.4 µM] | ·
O=C(CCc1ccc(O)cc1)c1c(O)cc(O)cc1O[C@@H]1O[C@@H](CO)[C@@H](O)[C@@H](O)[C@H]1O | · | · | -3% | i | · | ·
COc1ccc(OC)c2c(=S)c3ccccc3[nH]c12 | -1% | -5% | -17% | i | 10µM* | -7%
O=C(c1cc(-c2ccccc2O)on1)N1CCc2ccccc2C1 | -1% | 0% | -4% | i | -26% | -8%
Cc1nn(-c2ccccc2)c2nc(-c3ccncc3)cc(C(=O)NCc3ccco3)c12 | 0% | -2% | -16% | i | 25µM* | 22%
COc1ccc(-c2nnc3sc(-c4ccco4)nn23)cc1OC | 1% | -2% | -2% | i | 13µM* | -1%
CC(C)COc1ccc(CSCCNC(=S)Nc2ccccc2)cc1 | · | · | · | · | · | 25µM*
Cc1ccc(C2CC(=O)N3CN(c4ccc(Br)cc4)CSC3=C2C#N)o1 (stereo not drawn) | -4% | -2% | -11% | i | 2.5µM* | ?
O=C1c2cccc(O)c2C(=O)c2c(O)cccc21 | 1% | 3% | -15% | i | ? | -11%
COc1cccc(NC(=O)Nc2cccs2)c1 | 0% | 2% | -7% | i | 20µM* | ·
C=CCNc1oc(-c2cccc3ccccc23)nc1C#N | 0% | 1% | 2% | i | 0.5µM* | 7%[2.29 µM]
O=C(/C=C/Nc1ccc(F)c(Cl)c1)c1ccco1 | 1% | 3% | -10% | i | 25µM* | 6%
CCOC(=O)c1cccc(NC(=O)CSc2nnc(CNc3ccc(C)cc3)n2CC)c1 | -3% | -3% | 0% | i | 13µM* | 23%
O=c1c(O)c(-c2ccc(O)c(O)c2)oc2ccccc12 | 2% | -1% | ? | i | 2µM* | 13µM*
Cc1ccc(C#CC2C=CC(Oc3ccc4c(c3)OCO4)C(CO)O2)c(C)c1 (stereo not drawn) | -1%[15.4 µM] | 1%[15.4 µM] | · | · | 7%[11.4 µM] | ·
CN(C)C=NC(=O)/C(C#N)=C1\CCc2ccccc2N1 | 2% | 2% | -4% | i | 7.9µM* | -3%
COc1ccc(NC(=O)N(Cc2cc3cc(OC)ccc3[nH]c2=O)CC2CCCO2)cc1 (stereo not drawn) | -1% | -5% | ? | i | 20µM* | 6%
COC(OC)[C@@H](C)[C@H](OC)[C@@H](C)[C@H](OC)c1ccccc1 | 0%[15.4 µM] | -1%[15.4 µM] | · | · | -3%[11.4 µM] | ·
O=C1SC(SCc2ccccc2)=N/C1=C\c1ccco1 | -4% | -1% | -21% | i | ? | ?
COc1ccc(-c2nc3cnc(Oc4cccc(Cl)c4)nc3n(C3CC3)c2=O)cc1 | -1% | 0% | -1% | i | 3% | -3%
O=C(O)CCC/C=C\C[C@H]1[C@@H](/C=C\[C@@H](O)C2Cc3ccccc3C2)[C@H](F)C[C@H]1O | · | · | -2% | i | · | ·
CCN(CC)c1nc(N(CC)CC)[nH]c(=O)n1 | -4% | -1% | 1% | i | 13µM* | ·
CCCCCCCC(=O)OCCOC(=O)CCCCCCC | · | · | · | · | · | 11%[0.0915 µM]
COc1cc(C)ccc1OCCOc1c(Cl)cc(Cl)cc1Cl | · | · | · | · | · | 14%
N#C/C(=C/c1ccc(N2CCCCCC2)o1)c1cccc(F)c1 | · | · | · | · | · | 7.9µM*
SMILES | BRCT PPI red | BRCT inh green | DNA Pol III inh | YjeE inh | ALOX15 inhib | 15-hLO-2 inh
Cc1ccc(C2CC(=O)NC(SCc3ccccc3)=C2C#N)o1 (stereo not drawn) | -1% | 0% | · | · | -18% | ?
O=C(O)CC[C@]1(C(=O)O)CCC(=O)c2ccccc21 | 2%[15.4 µM] | 1%[15.4 µM] | -1%[11.4 µM] | i | -3%[11.4 µM] | -2%[11.4 µM]
O=C(Nc1cccc(Br)c1)c1ccn[nH]1 | -1% | 1% | -2% | i | 10µM* | -4%
O=c1[nH]c2ccccc2n1CCCSCCCn1c(=O)[nH]c2ccccc21 | 0% | 1% | -6% | i | -2% | -25%
COC(=O)c1ccc2c(c1)C(C)(C)C(/C=C/c1ccc(OC)c(OC)c1OC)=[N+]2C | · | · | · | · | · | 13µM*
CCC(=C(CC)c1ccc(O)cc1)c1ccc(O)cc1 | -1%[34.4 µM] | -1%[34.4 µM] | -2%[25.6 µM] | i | -10%[25.6 µM] | ?
COc1ccc(C2Nc3ccccc3C(=O)N2Cc2ccco2)cc1COc1ccc(NC(C)=O)cc1 (stereo not drawn) | -1% | 6% | 9% | i | 16µM* | -10%
Oc1c(Cl)ccc(Cl)c1Cl | 0% | 0% | -4% | i | -2% | 14%
O=C(O)CCn1cnc2c(=S)nc[nH]c21 | 1%[15.4 µM] | 0%[15.4 µM] | 12%[11.4 µM] | i | -2%[11.4 µM] | 0%[11.4 µM]
CSc1ccc(C2C(C#N)=C(N)Oc3c2ccc(=O)c2c(C)oc(C)c32)cc1 (stereo not drawn) | 1% | 37% | 5% | i | 16µM* | ?
O=S(=O)(O)c1cc(N=[N+]([O-])c2cc(S(=O)(=O)O)c3ccccc3c2)cc2ccccc12 | -3%[15.4 µM] | 0%[15.4 µM] | -15%[11.4 µM] | i | 4µM* | -26%[11.4 µM]
COc1ccc(-n2c(Cc3cccn3C)nnc2SCC(=O)N2CCCC2)cc1 | 1% | -2% | 1% | i | -25% | ·
Cc1cccc(NC(=O)CN2C(=O)COc3ccc(Cl)cc32)c1 | -1% | -2% | -7% | i | 5µM* | -5%
COC(=O)c1[nH]c2ccc(C)cc2c1NC(=O)Nc1ccccc1OC | 2% | -2% | -4% | i | 25µM* | -17%
O=c1oc2c(O)c(O)cc3c(=O)oc4c(O)c(O)cc1c4c23 | -5% | -10% | 0.005µM* | i | ? | 35%
Brc1ccc(C2Nc3cccc4cccc(c34)N2)o1 | 1% | -1% | -10% | i | 10µM* | ?
Cn1cccc1Cc1nnc(SCC(=O)Nc2ccccc2F)n1CCc1ccccc1 | 0% | 2% | -1% | i | 16µM* | ·
Cc1cc(C(=O)CSCCCn2c(=O)[nH]c3ccccc32)c(C)n1C | -2% | -4% | -8% | i | 32µM* | ?
Nc1ccc(N=Nc2c(S(=O)(=O)O)cc3ccccc3c2S(=O)(=O)O)cc1 | -1%[15.4 µM] | -4%[15.4 µM] | -8%[11.4 µM] | i | 8%[11.4 µM] | 0%[11.4 µM]
